# Rows were chosen to be rich in hits. Some 4.3% of all compounds tested hit in one or more screens of this group.
# CHOP inhibitor = inhibitors of CHOP promoter induction, primary screen, cell-based, unfolded protein response, luciferase reporter | CHO-K1 CHOP-promoter luciferase, tunicamycin-induced, 15-18 h | inhibition, % at 10 µM | actives 3.8% (n = 220,000);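 active means compounds that reduced the stress-induced luciferase reporter signal by more than about 70% of percent inhibition, limit read from the data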;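 further: 0% = tunicamycin plus vehicle and 100% = wells without tunicamycin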
# KKLEB tox = cytotoxicity in KKLEB CF airway cells, primary screen, cytotoxicity control for CF NF-kB inhibitor project, cell-based, uHTS, fluorescence assay plates. AID 602141, 2011. KKLEB CF airway cells viability, ATPlite luminescence, overnight; stronger effect = lower value; cells stimulated with P. aeruginosa culture filtrate. activity change (cytotoxicity), % at 5 µM. actives 0.36% (n = 360,000);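 active means corrected activity change at or below -50% at 5 µM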
# Peg3 promoter = Peg3 promoter-driven luciferase inhibitors, primary screen, cell-based, HeLa, luciferase luminescence; HeLa PEG-Prom luciferase reporter, overnight; inhibition, % at 20 µM; actives 1.7% (n = 360,000);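 active means inhibition of at least 50% at 20 µM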
# CF NFkB inh = inhibitors of PAF-induced NF-kB signaling, primary screen, cell-based, GFP fluorescence, uHTS. KKLEB NF-kB-GFP reporter, GFP fluorescence overnight. inhibition, % at 5 µM. actives 0.86% (n = 360,000);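 active means at least 50% inhibition at 5 µM, scaled per plate between neutral and stimulator controls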;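 further: PAF is a Pseudomonas aeruginosa culture filtrate used as stimulus; plate controls were PAF-stimulated DMSO wells for no effect and unstimulated DMSO wells for full effect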
# HIF-2a inh = HIF-2a reporter inhibitors, primary screen, luminescence, 786-0 RCC cells; 786-0 RCC cells HIF-2a reporter, luciferase luminescence, overnight; inhibition, % at 18.8 µM; AID 624352, 2012; actives 0.72% (n = 360,000);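 active means inhibition of the luminescence signal of 40% or more relative to plate controls, in a single-dose primary screen at 18.75 µM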
# MITF TRPM1 inh = inhibitors of MITF-dependent TRPM1 promoter reporter, primary screen, cell-based, SK-MEL-5, single point, luciferase. SK-MEL-5 TRPM1 promoter luciferase, 24 h. inhibition, % at 12.5 µM. actives 0.83% (n = 330,000). AID 488899, 2010;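 active means mean inhibition across replicates of 60% or more, whatever share of single replicates reaches that level; inconclusive means some that reach 60%, reason not given; inactive means mean inhibition across replicates below 60%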
# Mdm2 MdmX conf = retested Mdm2-MdmX interaction blockers, confirmation, cell-based, luminescence, single concentration, set 2; shares compounds with HIF-2a inh; actives 99% (n = 740); inhibition, % at 8 µM; AID 504601, 2011; SaOS-2 split-luciferase Mdm2/MdmX complementation;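 active means mean inhibition of the luminescence signal across two replicates at or above 26 percent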
# Target sequence (O15151 whole entry, looked up): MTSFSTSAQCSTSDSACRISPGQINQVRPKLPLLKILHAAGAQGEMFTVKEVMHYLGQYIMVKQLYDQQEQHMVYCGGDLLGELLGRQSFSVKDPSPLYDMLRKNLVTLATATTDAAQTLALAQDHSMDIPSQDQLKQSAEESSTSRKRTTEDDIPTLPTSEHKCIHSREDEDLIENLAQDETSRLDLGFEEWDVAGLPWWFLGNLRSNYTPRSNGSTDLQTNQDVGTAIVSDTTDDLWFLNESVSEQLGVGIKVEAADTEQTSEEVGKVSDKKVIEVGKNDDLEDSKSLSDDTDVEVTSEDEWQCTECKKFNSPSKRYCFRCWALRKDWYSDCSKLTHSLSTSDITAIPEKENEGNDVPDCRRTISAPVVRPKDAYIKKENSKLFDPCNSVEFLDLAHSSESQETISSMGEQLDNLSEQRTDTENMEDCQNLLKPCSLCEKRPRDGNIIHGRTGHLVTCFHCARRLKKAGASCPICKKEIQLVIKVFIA
# Target sequence (Q00987 whole entry, looked up): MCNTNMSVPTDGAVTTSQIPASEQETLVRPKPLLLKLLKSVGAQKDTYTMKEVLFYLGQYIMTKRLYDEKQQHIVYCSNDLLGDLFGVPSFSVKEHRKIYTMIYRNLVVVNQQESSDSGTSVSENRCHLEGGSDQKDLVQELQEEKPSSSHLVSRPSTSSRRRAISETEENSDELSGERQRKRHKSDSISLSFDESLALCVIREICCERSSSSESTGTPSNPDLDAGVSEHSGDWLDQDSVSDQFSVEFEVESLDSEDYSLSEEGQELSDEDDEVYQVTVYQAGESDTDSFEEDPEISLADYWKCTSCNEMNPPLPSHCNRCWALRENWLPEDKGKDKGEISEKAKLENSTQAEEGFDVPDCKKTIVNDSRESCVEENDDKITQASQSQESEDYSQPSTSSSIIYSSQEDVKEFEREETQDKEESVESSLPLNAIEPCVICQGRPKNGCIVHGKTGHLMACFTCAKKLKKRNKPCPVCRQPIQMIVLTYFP
# HIF-2a inh conf = HIF-2a reporter inhibitor retest, confirmation, luminescence, 786-0 RCC cells | AID 651580, 2012 | shares compounds with HIF-2a inh | HIF-2a luciferase reporter luminescence, overnight | actives 56% (n = 1,800) | inhibition, % at 18.8 µM;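 active means mean inhibition across four replicates of at least 40 percent at the single tested concentration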
# HIF-1a cs = HIF-1a luciferase reporter signal reduction – MiaPaCa-2 cells, single concentration, counter-screen for HIF-2a inhibitor project, confirmation; inhibition, % at 18.8 µM; MiaPaCa-2 HIF-1a luciferase reporter, desferoxamine, overnight; shares compounds with HIF-2a inh; actives 72% (n = 1,800);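 active means mean inhibition of the reporter signal across four replicates at the single tested dose of 50% or more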
# An asterisk follows results filed as active; ? = inconclusive; · = not tested or not shown.
SMILES,CHOP inhibitor,KKLEB tox,Peg3 promoter,CF NFkB inh,HIF-2a inh,MITF TRPM1 inh,HIF-2a inh conf,HIF-1a cs,others
CCCC(=O)Nc1ccccc1NC(=O)c1ccc(OC)cc1,-17,11,8,12,5,4,·,·,
COc1ccc(C(NC(=O)C2CCN(CCOc3ccc(Cl)cc3Cl)CC2)c2ccccc2C)cn1 (stereo not given),·,-24,1,13,-17,·,·,·,
COc1ccc(/C=N/Nc2cc(C)nc3ccc(Br)cc23)cc1,·,-23,101*,-127,46*,99*,-15,106*,
COc1cc(OC)cc(-n2nnnc2SCC(=O)N2CCCC2)c1,-17,1,21,-11,-10,4,·,·,
C/C(=N\NC(=O)c1ccncc1)c1cccs1,1,-2,-52,4,-79,-12,·,·,
CC1Cc2ccccc2N1C(=O)Cn1cnc2ccccc21 (stereo not given),-2,12,12,8,5,16,·,·,
Cc1nn(C)c2ncc(C(=O)c3ccccc3O)cc12,·,-4,3,6,12,7,·,·,
CCCN(C)C1CN(Cc2cn(Cc3ccc(F)cc3)nn2)S(=O)(=O)C1 (stereo not given),·,·,·,·,5,·,·,·,
CC(=O)OC1CC2C(C)(C)C(=O)C=CC2(C)C2CCC3(C)C(c4ccoc4)OC(=O)C4OC43C12C (stereo not given),·,0,45,33,45*,·,42*,59*,
Cc1ccc2c(c1)CCCN2C(=O)CCc1nc2ccccc2c(=O)[nH]1,·,-19,33,5,4,·,·,·,
CCOC(=O)/C(=C/c1c(C)n(C)c2ccc([N+](=O)[O-])cc12)C(C)=O,6,-9,49,2,72*,-9,70*,59*,
O=S1(=O)Nc2c(ccc3cccnc23)-c2ccccc21,·,12,111*,52*,18,77*,·,·,Mdm2 MdmX conf=103*
O=C(CCCN1C(=O)/C(=C/c2ccccc2)SC1=S)Nc1cccc(O)c1,67,-9,78*,8,73*,-9,·,·,Mdm2 MdmX conf=103*
CNC(=O)CSc1nnc(-c2ccco2)n1-c1cccc(OC)c1,·,7,-10,-15,9,9,·,·,
CCN(CC)Cc1c(O)ccc2c([N+](=O)[O-])c(C)n(-c3ccc(OC)cc3)c12,43,-23,12,82*,25,0,·,·,Mdm2 MdmX conf=84*
COc1ccc(CCN(Cc2cccs2)S(=O)(=O)c2ccc(C(=O)O)cc2)cc1OC,44,3,11,8,11,-3,·,·,
CCc1ccc(-c2cn3nc(C)c(C)nc3n2)cc1,92*,-9,71*,-4,66*,77*,91*,84*,
COC(=O)CSc1nc(N)c(C#N)c(-c2ccc(O)cc2)c1C#N,12,-9,8,12,40*,-9,35,21,
CCCn1c(CC)nc([N+](=O)[O-])c1S(=O)(=O)c1ccccc1,34,-27,-1,52*,46*,?,29,47,
CCOc1ccc(NC(=O)COC(=O)c2cc(C)oc2C)cc1,·,8,-15,7,-7,-2,·,·,
CN(C)c1ccc(-c2cc(NC=O)c3ncc(-c4ccc(F)c(Cl)c4)n3c2)cc1,·,-3,-16,-6,-29,·,·,·,
Cc1cc2[nH]c3c4ccccc4nc(C)c3c2cc1C,·,-68*,106*,-50,92*,86*,-4,105*,
O=C(NN=Cc1c(O)ccc2ccccc12)c1ccc2c(c1)OCO2,·,-14,15,4,-65,?,·,·,Mdm2 MdmX conf=88*
OCCNc1ncnc2c1ncn2[C@H]1CN(Cc2ccco2)C[C@@H](CO)O1,·,9,4,-10,8,·,·,·,
FC(F)(F)c1nc2ccccc2n2c(-c3ccc(Cl)cc3)nnc12,29,-56*,51*,76*,46*,76*,25,86*,
SMILES,CHOP inhibitor,KKLEB tox,Peg3 promoter,CF NFkB inh,HIF-2a inh,MITF TRPM1 inh,HIF-2a inh conf,HIF-1a cs,others
C#CCn1c(S(=O)(=O)Cc2ccc(C)cc2)nc(-c2ccccc2)c1-c1ccccc1,22,16,33,-16,-17,-7,·,·,Mdm2 MdmX conf=100*
Cc1ccc(NC(=O)c2ccc(-c3nn(C)c(=O)c4ccccc34)cc2)c(C)c1,19,9,-9,-38,-7,5,·,·,
Cn1c(N)c(C(=O)COC(=O)c2ccccc2C(=O)c2ccccc2)c(=O)n(C)c1=O,·,3,7,-4,15,·,·,·,
COc1cc(OC)c2c(-c3cccc(-c4ccc(OC)c(F)c4)c3)cc(=O)oc2c1,·,-12,-38,46,-32,53,·,·,
O=C(CNC(=O)c1ccccc1F)N/N=C\C=C\c1ccccc1,·,9,0,2,-12,7,·,·,
COC(=O)C1=C(C)N(Cc2ccccc2)C(=NCc2cccc(C(F)(F)F)c2)N[C@H]1c1cccc(C(F)(F)F)c1,·,-29,99*,16,1,96*,·,·,Mdm2 MdmX conf=102*
CCOc1ccccc1CNn1cnnc1SCC(=O)NC(C)(C)C,·,2,0,-14,6,·,·,·,

# Bioassay records (PubChem)
